Data on 54 compounds can be found in ChEMBL document CHEMBL4513216, “Probing the Open Global Health Chemical Diversity Library for Multistage-Active Starting Points for Next-Generation Antimalarials” (ACS Infect Dis, 2020).

Screen size: about 69,000 compounds; about 8,600 (12%) showed an effect of 50% or more. The list comes from a sample in which strong results are over-represented; it also holds similar structures and randomly drawn compounds.

This assay deals with Plasmodium berghei. Briefly: Screen against P. berghei liver stage (PbLuc), transformed with Luciferase, at 10uM. In kind it is functional, HepG2. The note with it: tested at 10 uM.
Turning to `O=C(NCC1CC1)C1CCC2(CCN(C(=O)c3cccnc3)CC2)O1` (centres undefined), the INHIBITION is listed as 6.27%.

With `COCC(c1cccc(C(F)(F)F)c1)N(C)C(=O)c1cccnc1` (centres undefined), the INHIBITION was found to be -34.5%.

Regarding `Cc1ccc(CN2CCC3(CCCN(S(C)(=O)=O)C3)C2)o1` (centres undefined), the INHIBITION was determined as 24.9%.

As for `CNC(=O)Cc1nc(CNc2ccc(SC)c(F)c2)cs1`, the INHIBITION came to 80.7%.

`c1nc(CCC2CCCN2)cc(N2CCCOCC2)n1` (centres undefined): the INHIBITION came out at 48.9%.

On to `CNS(=O)(=O)c1cccc(CNc2ncccn2)c1`, for which the INHIBITION is given as 50.5%.

Take `CNS(=O)(=O)c1cccc(C(C)NCc2ccc(F)cc2F)c1` (centres undefined): the INHIBITION was found to be 65.4%.

For `Cn1cc(CN2CC[C@H]3O[C@H](C(=O)NC4CC4)CC[C@H]32)c2ccccc21`, the INHIBITION worked out at 66.8%.

In the case of `CC(C)n1ccc(C(=O)OCC2CC(=O)N(Cc3ccccc3)C2)n1` (centres undefined), the INHIBITION is 1.74%.

Consider `O=C(C1CCCc2[nH]ncc21)N1CCCC1` (centres undefined), for which the INHIBITION is on record as 17.4%.

Regarding `COc1ccc(OC)c(C2CCN(C3CCN(C(C)=O)CC3)C2)c1` (centres undefined), the INHIBITION is reported as 27.7%.

For the compound `Cc1nc(COc2ccc(CNCC3CN(C)CCO3)cc2)cs1` (centres undefined), the INHIBITION is given as 32.4%.

Consider `O=C(c1ccncc1)N1C[C@H]2CC[C@@H](C1)N(C(=O)N1CCOCC1)C2`, for which the INHIBITION is reported as -20.6%.

As to `FC(F)(F)CN1CCC(CNc2nc3ccccc3o2)C1` (centres undefined), the INHIBITION worked out at 24.8%.

For `Cc1nnc(N2CCOC(CN(C)C)C2)c(C#N)c1C` (centres undefined), the INHIBITION was determined as 49.25%.

As to `Cc1nc(CNC(C)c2cccc(S(=O)(=O)N(C)C)c2)no1` (centres undefined), the INHIBITION is given as 39.7%.

`COCc1nc(C2CC2)nn1-c1cc(Cl)ccc1OC`: the INHIBITION was 51.1%.

Consider `Cc1oc(C(=O)O)cc1S(=O)(=O)Nc1ccc(Cl)cc1F`, for which the INHIBITION stood at -20.2%.

For `CC(C)(C)c1nnc(CN2CCOC(Cn3cncn3)C2)o1` (centres undefined), the INHIBITION was determined as 40.3%.

Regarding `O=C(Nc1ccnc(OC2CCOC2)c1)c1ccc(F)cc1Cl` (centres undefined), the INHIBITION is 17.6%.

As to `CC(C)Oc1ccccc1CNC(=O)N1CCC(n2cncn2)CC1`, the INHIBITION came to 51.3%.

Regarding `O=C(N1CCOCC1)N1CCN(c2ccc(Cl)nn2)C(=O)C1`, the INHIBITION was 24.2%.

As for `Cc1cc(Nc2ccc(F)cn2)cc(C2CCCN2)n1` (centres undefined), the INHIBITION was 34.9%.

In the case of `Cc1nn(-c2ccccc2)nc1C(=O)NCC(c1ccco1)N(C)C` (centres undefined), the INHIBITION is given as 8.48%.

Turning to `CCN1CCC2(COCc3cnc(NCC4CC4)nc32)C1` (centres undefined), the INHIBITION worked out at 13.5%.

Consider `O=C(c1ccc(-n2cccn2)nc1)N1CCC(c2ccn[nH]2)C1` (centres undefined), for which the INHIBITION is given as 23%.

On to `Cc1noc(C)c1CN1CCC2(CC1)C(c1ccccc1)CC(=O)N2C` (centres undefined), for which the INHIBITION was determined as 42.1%.

As to `COc1ccc(Cl)cc1S(=O)(=O)N(C)CC(N)=O`, the INHIBITION was 23.5%.

As for `CN(C)C(=O)CNC(=O)c1ccc2ccc(N(C)CC3CC3)n2c1`, the INHIBITION is 26%.

Consider `Cc1ncsc1C(=O)N1CC[C@@H]2[C@@H](CC1)OCCN2c1cccnc1`, for which the INHIBITION is on record as 65.1%.

Regarding `Cc1cc2n(n1)CC(CNC1CCN(Cc3ccncc3)CC1)CN2` (centres undefined), the INHIBITION is reported as 16.1%.

`O=C(C1CC1)N1C[C@@H](F)[C@@H](OCc2nc3ccccc3[nH]2)C1`: the INHIBITION came to 7.85%.

As to `CCc1nnc(CN2CCOC(Cn3cccn3)C2)o1` (centres undefined), the INHIBITION stood at -5.25%.

For the compound `Cn1cc(C(=O)Nc2ccc3c(c2)CN(C(=O)C2CC2)CC3)nn1`, the INHIBITION came to -7.25%.

For the compound `COCCOCC(=O)N1C[C@@H]2CC[C@H](Oc3ccccc3F)[C@@H]2C1`, the INHIBITION amounted to 15.9%.

On to `COC(=O)CCC(=O)N1CCC2(CN(Cc3cccc(Cl)c3)C2)C1`, for which the INHIBITION is 57.9%.

For `O=C(NCCc1cnccn1)c1ccc(S(=O)(=O)NC2CCC2)cc1`, the INHIBITION came out at 40.3%.

With `Cc1cccc(CN2CC[C@H]3C[C@H](C)O[C@@H]3C2)n1`, the INHIBITION was 56.7%.

Regarding `CC(C)c1nc(CN2CCN(C(C)c3nc(C4CC4)no3)CC2)no1` (centres undefined), the INHIBITION came out at 13.5%.

Turning to `CCN(Cc1ccncc1)C1CCCN(Cc2ccc(F)cc2Cl)C1` (centres undefined), the INHIBITION came to 62.4%.

For `Cc1noc(CN2CCN(CCO)CC2)n1`, the INHIBITION is given as -14.9%.

Regarding `C1CN(CC2CC2)C(COCC2CC2)c2nnn(CC3CC3)c21` (centres undefined), the INHIBITION was determined as 15.6%.

Consider `CCCc1nccn1-c1ccc(C(C)O)cc1` (centres undefined), for which the INHIBITION is -20.6%.

As for `CCc1ccccc1CNC(=O)CCc1cnn(C)c1`, the INHIBITION was 16.6%.

Regarding `COc1cccc(-c2noc(C3CCN(CC(N)=O)C3)n2)c1` (centres undefined), the INHIBITION was 41.2%.

As for `CN(Cc1ccc(N(C)C)cc1)C(=O)CSc1ccc(Br)cc1`, the INHIBITION was 79.1%.

In the case of `Cc1nc(O)cc(CN2CC=C(c3cnn(C(C)(C)C)c3)CC2)n1`, the INHIBITION is listed as -33.2%.

Take `CN(C)C(=O)CN1CCOCC2(C1)CN(c1ncc(F)cn1)CCO2` (centres undefined): the INHIBITION turned out to be 10.6%.

Turning to `O=C(NS(=O)(=O)c1ccccc1Cl)c1cccc2c1OCCO2`, the INHIBITION is reported as 49%.

`Cc1c[nH]nc1C1CCCN1Cc1ncc[nH]1` (centres undefined): the INHIBITION is -12.3%.

For the compound `CCN1CCC2(CCN(Cc3ccc(OC)cc3)CC2)C1=O`, the INHIBITION was 38.3%.

For `Cc1nc(NS(=O)(=O)c2cc(C)c(Br)cc2C)no1`, the INHIBITION is 49.4%.

Regarding `Cc1nccc(N2CCCC(c3nnc(Cn4ccnc4C)n3C)C2)n1` (centres undefined), the INHIBITION worked out at 1.74%.

Take `Cn1cncc1CN1CCC2(CCCN2c2ncccn2)CC1`: the INHIBITION came out at 16.9%.
